From ChEMBL document CHEMBL2218924, “A broad activity screen in support of a chemogenomic map for kinase signalling research and drug discovery” (Biochem J, 2013) come the findings set out here.

As usually defined, the residual activity is the signal under treatment as a percentage of the control signal.

Chain of Death-associated protein kinase 1 (Homo sapiens) (P53355 whole entry, looked up): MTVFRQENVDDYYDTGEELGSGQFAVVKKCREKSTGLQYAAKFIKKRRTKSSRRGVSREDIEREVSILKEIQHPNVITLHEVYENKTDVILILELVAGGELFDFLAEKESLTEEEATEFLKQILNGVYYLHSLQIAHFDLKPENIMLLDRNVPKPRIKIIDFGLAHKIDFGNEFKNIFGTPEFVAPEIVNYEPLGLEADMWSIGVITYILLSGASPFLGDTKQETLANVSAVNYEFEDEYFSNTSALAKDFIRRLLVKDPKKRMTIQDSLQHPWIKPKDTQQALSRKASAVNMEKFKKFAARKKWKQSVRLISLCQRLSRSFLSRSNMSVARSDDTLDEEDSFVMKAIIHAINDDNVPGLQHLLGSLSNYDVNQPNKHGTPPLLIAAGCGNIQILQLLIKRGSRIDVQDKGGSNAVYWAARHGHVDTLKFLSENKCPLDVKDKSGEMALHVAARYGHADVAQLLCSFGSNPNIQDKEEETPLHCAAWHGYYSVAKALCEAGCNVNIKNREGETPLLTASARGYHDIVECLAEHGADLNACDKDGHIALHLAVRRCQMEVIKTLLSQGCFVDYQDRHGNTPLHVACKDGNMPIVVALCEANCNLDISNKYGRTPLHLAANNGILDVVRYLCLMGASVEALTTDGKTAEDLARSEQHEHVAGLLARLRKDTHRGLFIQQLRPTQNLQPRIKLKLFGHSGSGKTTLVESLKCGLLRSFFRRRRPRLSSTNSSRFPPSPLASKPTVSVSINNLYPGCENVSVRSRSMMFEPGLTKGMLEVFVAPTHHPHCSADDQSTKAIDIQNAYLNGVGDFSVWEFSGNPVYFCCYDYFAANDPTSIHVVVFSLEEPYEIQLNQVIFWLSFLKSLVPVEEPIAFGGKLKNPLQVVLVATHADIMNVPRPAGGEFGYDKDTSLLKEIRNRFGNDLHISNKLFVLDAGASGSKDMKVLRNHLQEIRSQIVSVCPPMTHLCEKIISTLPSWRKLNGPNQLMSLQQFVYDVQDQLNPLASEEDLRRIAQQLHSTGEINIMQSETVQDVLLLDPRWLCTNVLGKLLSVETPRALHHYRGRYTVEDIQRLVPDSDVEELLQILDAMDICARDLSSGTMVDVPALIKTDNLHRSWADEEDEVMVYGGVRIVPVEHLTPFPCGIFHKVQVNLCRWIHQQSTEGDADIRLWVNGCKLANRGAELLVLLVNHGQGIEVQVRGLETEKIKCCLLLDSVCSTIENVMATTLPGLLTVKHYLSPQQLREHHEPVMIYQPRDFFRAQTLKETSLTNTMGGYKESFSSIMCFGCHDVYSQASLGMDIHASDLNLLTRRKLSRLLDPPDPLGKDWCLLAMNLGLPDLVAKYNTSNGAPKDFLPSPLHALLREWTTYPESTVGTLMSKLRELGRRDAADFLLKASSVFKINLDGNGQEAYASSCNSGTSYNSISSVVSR

The experiment concerns the target Death-associated protein kinase 1 (Homo sapiens) (UniProt P53355). Conditions: at 1 µM.
Turning to `CC(=O)O/N=C1\C(=C2\C(=O)Nc3cc(Br)ccc32)Nc2ccccc21`, the residual activity was determined as 98%. For `COc1ccc(OC)c2c(=S)c3ccccc3[nH]c12`, the residual activity amounted to 95%. As to `CN(C)S(=O)(=O)c1ccc2c(c1)/C(=C/c1cc3c([nH]1)CCCC3)C(=O)N2`, the residual activity was 90%. With `COc1ccc(CNc2nc(N(CCO)CCO)nc3c2ncn3C(C)C)cc1`, the residual activity came to 93%. The result for `CC(=O)c1ccc(N2CCOCC2)cc1O` reads 111%. The result for `Nc1cccc(-c2cc3c(Oc4cccc(O)c4)ncnc3[nH]2)c1` reads 89%; that for `O=C1NC(=O)c2c1c1c3ccccc3[nH]c1c1[nH]c3cc(Br)ccc3c21`, 85%. The result for `NC(=O)c1ccc(-c2nc(-c3ccc4c(c3)OCCO4)c(-c3ccccn3)[nH]2)cc1` reads 86%; that for `Cc1ccc(NC2=CC(=O)c3sc(C)nc3C2=O)cc1`, 87%. In the case of `CN(C)c1ccc(/C=C2\C(=O)Nc3ccccc32)cc1`, the residual activity is 102%.
